Compound activity from PubChem.
Shown are actives, neighbours in structure and some others; about 2.4% of the full set was active somewhere.
C diff HTS – inhibitors of Clostridium difficile growth | growth activity, negative = inhibition, % at 16 µg/mL (by protocol) | Clostridium difficile clinical isolate growth, OD600, 24 h; active compounds read low | 86,000 compounds, 0.25% hits | AID 1259249;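 active means mean growth activity at or below -80% and every replicate also at or below -80%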;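 further: 0% = DMSO wells and -100% = levofloxacin 16 µg/mL wells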
Pf Dd2 growth – P. falciparum Dd2 growth inhibition | SYBR Green, 72 h; active compounds read low | activity change, % at 10 µM | 94,000 compounds, 2.3% hits | AID 1159554; in the data active means activity change below about -80%
Numbers without * were called inactive; ? = inconclusive; . = no result given; ! = not confirmed by another sample.

SMILES | C diff HTS | Pf Dd2 growth
C[C@H](CO)N1C[C@H](C)[C@@H](CN(C)C(=O)Nc2cccc(C(F)(F)F)c2)OCc2ccccc2-c2c(n(C)c3ccccc23)C1=O | 22.9 | -85.5*
C[C@@H]1CN([C@H](C)CO)C(=O)c2cccc(NC(=O)Nc3ccccc3)c2O[C@@H]1CN(C)Cc1ccccc1 | -2.2 | -16.2
N#Cc1cccc(-c2ccc(C3[C@@H]4CN(C(=O)Nc5ccc(C(F)(F)F)cc5)C[C@H]3N4)cc2)c1 (some centres not stated) | -93.5* | -84.5*!
COc1ccc(S(=O)(=O)N(C)C[C@H]2OCCCC[C@H](C)Oc3ccc(NC(=O)Cc4ccccc4)cc3C(=O)N([C@@H](C)CO)C[C@@H]2C)cc1 | -0.2 | -82.5*
C[C@H]1CN([C@@H](C)CO)C(=O)c2cc(NC(=O)Nc3ccc(F)cc3)ccc2O[C@H]1CN(C)Cc1ccc(C(=O)Nc2ccccc2N)cc1 | 3.7 | -71.3
O=C(Nc1cccc(F)c1)N[C@H]1CC[C@@H](CCNS(=O)(=O)c2cccc(Cl)c2)O[C@H]1CO | . | -25.6
Cc1ccc(S(=O)(=O)N[C@H]2CC[C@@H](CC(=O)NCCN3CCCCC3)O[C@H]2CO)cc1 | -2.1 | -0.2
COc1cccc(-c2ccc3c(c2)[C@@H]2[C@@H](CCN2C(=O)C2CCC2)[C@H](CO)N3)c1 | -9.3 | -31.9
CO[C@H]1CN(C)C(=O)c2cc(NS(=O)(=O)CC(F)(F)F)ccc2OC[C@@H](C)N(Cc2ccccn2)C[C@H]1C | . | 1.9
C[C@H](C(=O)N(C)C[C@H]1OCc2ccccc2-c2c(n(C)c3ccccc23)C(=O)N([C@@H](C)CO)C[C@@H]1C)c1ccccc1 | 5.0 | -69.4
O=C(C[C@@H]1CC[C@H]2[C@@H](COC[C@@H](O)CN2Cc2ccccc2F)O1)N[C@@H]1CCN(Cc2ccccc2)C1 | . | -33.4
C[C@@H]1CN([C@H](C)CO)C(=O)c2cccc(NC(=O)c3ccc(-c4nccs4)cc3)c2O[C@@H]1CN(C)Cc1ccc(-c2ccccc2)cc1 | 55.7 | -65.1
Cc1ccccc1-c1ccc(C2[C@H]3CNC[C@@H]2N3C(=O)Nc2ccc(F)cc2)cc1 (some centres not stated) | 59.5 | 2.0
C[C@@H]1CN([C@@H](C)CO)S(=O)(=O)c2ccc(C#CC(C)(C)O)cc2O[C@H]1CN(C)Cc1ccccc1 | -11.3 | -47.1
COc1cccc(-c2ccc3c(c2)[C@@H]2[C@@H](CCN2S(=O)(=O)c2cn(C)cn2)[C@H](CO)N3)c1 | 5.1 | -81.7*
C[C@H](C(=O)N(C)C[C@H]1OCc2ccccc2-c2c(n(C)c3ccccc23)C(=O)N([C@H](C)CO)C[C@H]1C)c1ccccc1 | 2.2 | -57.2
COc1ccc(-c2ccc3c(c2)[C@@H]2[C@@H](CCN2Cc2ccncc2)[C@@H](CO)N3)cc1 | 46.9 | -78.5
C[C@@H]1CN([C@@H](C)CO)C(=O)c2cc(NC(=O)Nc3ccc(F)cc3)ccc2O[C@@H]1CN(C)Cc1ccc(C(=O)Nc2ccccc2N)cc1 | 25.9 | -83.6*
C[C@@H]1CCCCO[C@H](CN(C)C(=O)Nc2ccc3c(c2)OCO3)[C@H](C)CN([C@H](C)CO)C(=O)c2cc(NC(=O)NC3CCCCC3)ccc2O1 | -10.2 | -82.0*
O=C(Nc1cc(Cl)cc(Cl)c1)N[C@H]1CC[C@@H](CCNS(=O)(=O)c2cccc(F)c2)O[C@@H]1CO | 13.8 | 6.2
C[C@@H]1CN([C@@H](C)CO)C(=O)c2cccc(NC(=O)NC3CCCCC3)c2O[C@H]1CN(C)C(=O)Nc1ccc(F)cc1 | -17.6 | -4.6
COc1ccc(S(=O)(=O)N(C)C[C@@H]2OCCCC[C@H](C)Oc3ccc(NC(=O)Cc4ccccc4)cc3C(=O)N([C@@H](C)CO)C[C@@H]2C)cc1 | 10.5 | -82.8*
COc1ccc(NC(=O)Nc2cccc3c2O[C@H](CN(C)Cc2ccc(C(=O)Nc4ccccc4N)cc2)[C@@H](C)CN([C@H](C)CO)C3=O)cc1 | 11.3 | -83.5*
O=C(Nc1cccc(F)c1)N1C[C@@H]2N[C@H](C1)C2c1ccc(-c2cccnc2)cc1 (some centres not stated) | 10.5 | -51.1
C/C=C/c1cnc2c(c1)C(=O)N([C@@H](C)CO)C[C@@H](C)[C@H](CN(C)S(=O)(=O)c1ccccc1F)O2 | -0.7 | -45.4
SMILES | C diff HTS | Pf Dd2 growth
Cc1ccc(S(=O)(=O)Nc2ccc3c(c2)C(=O)N([C@@H](C)CO)C[C@@H](C)[C@H](CN(C)C(=O)Nc2ccc(F)cc2)O3)cc1 | -9.3 | 0.8
O=C(NCC[C@H]1CC[C@@H](NC(=O)c2cccnc2)[C@H](CO)O1)Nc1ccc(C(F)(F)F)cc1 | . | -37.2
CO[C@@H]1CN(C)C(=O)c2cc(NC(=O)Nc3cccc(Cl)c3)ccc2OC[C@H](C)N(C)C[C@H]1C | -3.1 | 3.1
C[C@@H]1CN([C@@H](C)CO)C(=O)c2cc(NC(=O)CCCN(C)C)ccc2O[C@@H](C)CCCCO[C@H]1CN(C)Cc1ccccc1 | 3.5 | .
COc1cccc(-c2ccc3c(c2)[C@H]2[C@H](CCN2S(=O)(=O)c2cn(C)cn2)[C@H](CO)N3)c1 | 1.7 | -12.7
C[C@@H]1CN([C@H](C)CO)C(=O)c2cc(NC(=O)CCCCCC(=O)Nc3ccccc3N)ccc2O[C@H]1CN(C)Cc1ccc(-c2ccccc2)cc1 | 1.9 | -53.8
COc1ccc2c3c([nH]c2c1)[C@H](CO)N(Cc1ccncc1)CC31CN(S(C)(=O)=O)C1 | 14.7 | -42.5
CC(C)NC(=O)N1CCCCN2[C@@H](CO)[C@@H](c3ccc(C#CC4CC4)cc3)[C@@H]2C1 | 5.4 | 9.9
COc1ccc2c3c([nH]c2c1)[C@@H](CO)N(Cc1nccs1)CC31CCN(Cc2ccncc2)CC1 | 8.2 | -65.2
CO[C@H]1CN(C)C(=O)c2ccc(NC(=O)C3CC3)cc2OC[C@H](C)N(CC2CC2)C[C@H]1C | . | 11.2
C[C@H](CO)N1C[C@H](C)[C@H](CN(C)C(=O)Nc2ccccc2)OCc2ccccc2-c2c(n(C)c3ccccc23)C1=O | . | -14.2
C[C@H]1CCCCO[C@H](CN(C)Cc2ccccc2)[C@@H](C)CN([C@@H](C)CO)C(=O)c2cc(NC(=O)Nc3ccc(F)cc3)ccc2O1 | 5.4 | -72.3
O=C(Nc1ccc(C(F)(F)F)cc1)N1[C@@H]2CNC[C@H]1C2c1ccc(/C=C/c2ccccc2)cc1 (some centres not stated) | -102.6*! | ?
CCCC(=O)N1CC2(C1)CN(Cc1ccc(Cl)cc1)[C@H](CO)c1[nH]c3cc(OC)ccc3c12 | 1.6 | -90.1*
N#C[C@@H]1[C@@H](c2ccc(C#CC3CCCCC3)cc2)[C@H](CO)N1C(=O)Nc1ccc(F)cc1 | 0.1 | -86.1*
C[C@@H]1CCCCO[C@H](CN(C)S(=O)(=O)c2ccccc2)[C@@H](C)CN([C@@H](C)CO)C(=O)c2cc(NC(=O)Nc3ccc(C(F)(F)F)cc3)ccc2O1 | -10.6 | -81.7*
C[C@@H]1CN([C@H](C)CO)C(=O)c2cc(NC(=O)CCC(F)(F)F)ccc2O[C@@H]1CN(C)Cc1ccc(C(=O)Nc2ccccc2N)cc1 | . | -65.4
C[C@@H]1CN([C@H](C)CO)C(=O)c2cc(NS(=O)(=O)c3ccc(Cl)cc3)ccc2O[C@@H](C)CCCCO[C@@H]1CN(C)C(=O)c1ccncc1 | . | 5.5
CCCC(=O)N1CC2(C1)CN(Cc1ccc(Cl)cc1)[C@@H](CO)c1[nH]c3cc(OC)ccc3c12 | 7.0 | -91.6*
